# GLS inh – qHTS for Inhibitors of Glutaminase (GLS); AID 624170, 2012; GLS enzymatic activity, qHTS titration; 410,000 tested, 0.21% active; Potency, µM (doses to about 45.5 µM), inactives show top-dose activity change, negative = inhibition, actives largely listed as inhibitors; note: potency is the fitted concentration of half-maximal effect; % is set by controls: 0 for no effect and ±100 for the full control effect
# Target sequence (O94925 whole entry, looked up): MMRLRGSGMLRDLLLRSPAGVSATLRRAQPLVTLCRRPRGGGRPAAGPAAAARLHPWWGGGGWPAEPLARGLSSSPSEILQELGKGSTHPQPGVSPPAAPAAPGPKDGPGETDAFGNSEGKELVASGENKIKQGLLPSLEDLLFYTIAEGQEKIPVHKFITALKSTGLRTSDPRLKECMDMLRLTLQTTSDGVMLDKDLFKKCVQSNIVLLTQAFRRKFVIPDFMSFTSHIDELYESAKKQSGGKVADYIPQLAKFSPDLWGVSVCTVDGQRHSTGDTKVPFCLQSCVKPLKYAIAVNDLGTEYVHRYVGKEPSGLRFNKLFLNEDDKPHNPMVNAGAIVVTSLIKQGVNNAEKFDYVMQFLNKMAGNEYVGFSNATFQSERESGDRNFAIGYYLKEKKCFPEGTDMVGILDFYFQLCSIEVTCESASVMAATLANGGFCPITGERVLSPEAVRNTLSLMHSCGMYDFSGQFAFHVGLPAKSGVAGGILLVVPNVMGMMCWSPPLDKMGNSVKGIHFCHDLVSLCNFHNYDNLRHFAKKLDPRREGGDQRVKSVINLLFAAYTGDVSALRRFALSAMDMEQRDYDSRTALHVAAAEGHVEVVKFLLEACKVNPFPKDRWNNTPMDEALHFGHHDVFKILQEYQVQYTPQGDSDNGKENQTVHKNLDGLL
#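 Enzyme dispensed in phosphate buffer (45 mM, pH 8.2, 0.02% Tween-20), compounds pinned in, then 1 mM L-glutamine solution and the glutamate oxidase–HRP–Amplex Red mix added; fluorescence read immediately and again after 30 min at room temperature.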
# KCNH2 3.1 inh – qHTS for Inhibitors of KCHN2 3.1: Mutant qHTS | U2OS KCNH2 3.1, thallium flux FluxOr; hits give low values | Potassium voltage-gated channel subfamily H member 2, brain isoform KCNH2 3.1 (human) | 340,000 tested, 0.95% active | activity change, % (tested at about 1.8 µM);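 active = maximum activity change below -70%; inconclusive = maximum activity change from -70% to -50%; inactive = maximum activity change above -50%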;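 note: thallium influx rate constant from kinetic fluorescence after stimulation buffer; % is set by controls: 0 for no effect and ±100 for the full control effect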
#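 U2OS cells transduced with KCNH2 3.1 mutant virus (1.77 x 10^8 /mL, 4 h), plated overnight at 37 C, loaded 45 min with FluxOr dye plus Red40 quencher. Thallium flux rate constant from kinetic reads after stimulation buffer, normalised to controls.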
# KCNH2 WT inh – qHTS for Inhibitors of KCHN2 3.1: Wildtype qHTS | U2OS, BacMam KCNH2, thallium flux FluxOr; hits give low values | activity change, % at 1.84 µM | 340,000 tested, 0.37% active | AID 720551, 2013;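 active = maximum activity change below -70%; inconclusive = maximum activity change between -70% and -50%; inactive = maximum activity change above -50%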; note: % is set by controls: 0 for no effect and ±100 for the full control effect
#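 U2OS cells were transduced with wild-type KCNH2 virus (2.03 x 10^8 / mL) for 4 h at room temperature, then cultured overnight at 37 C. Thallium flux was read with FluxOr dye. Rate constants were normalized to DMSO controls.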
# GLP1R cytotox – qHTS of GLP-1 Receptor Inverse Agonists: Cytotox Screen | HEK293 cAMP-luciferase reporter cells, luminescence, 24 h | Potency, µM (highest dose often 38.3 µM), without a hit: top-dose activity change, negative = inhibition, actives largely listed as inhibitors | 410,000 tested, 0.13% active;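 note: loss of luciferase light is scored as toxicity; potency is the fitted concentration of half-maximal effect; % is set by controls: 0 for no effect and ±100 for the full control effect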
#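 Cells in DMEM/10% Nu serum/1% pen-strep, 1536-well format. Pre-incubated 12 h, dosed with 23 nL compound, incubated a further 24 h. Luciferase detection, 12 min at room temp, luminescence.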
# GLP-1R inv ag – qHTS of GLP-1 Receptor Inverse Agonists (Inhibition Mode) | AID 624417, 2012 | 410,000 tested, 1.6% active | Glucagon-like peptide 1 receptor (Homo sapiens), P43220 | Potency, µM (doses to about 38.3 µM), without a hit: at the top dose activity change, negative = inhibition, hits mostly inhibitors | HEK293 GLP-1R CRE-luciferase, luminescence, 24 h; GLP-1R form is constitutively active; note: potency is the fitted concentration of half-maximal effect; % is set by controls: 0 for no effect and ±100 for the full control effect; nearly all actives have a fitted effect of over 55% in size
#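 Cells are plated, allowed 12 hours at 37 deg C, then treated with compounds for 24 hr before luciferase detection reagent is added and luminescence is read after 12 min at room temperature. The HEK293 line carries constitutively active GLP-1R with a cAMP-responsive reporter.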
# GLP1R ag – qHTS of GLP-1 Receptor Agonists. Glucagon-like peptide 1 receptor (Homo sapiens), P43220. Potency, µM (series often up to 45.6 µM), for the others: at the highest dose activation, most hits filed as activators. 380,000 tested, 0.007% active. HEK293 GLP-1R CRE-luciferase, luminescence, 4-6 h; cells express a hypersensitive GLP-1R form; note: potency is the fitted concentration of half-maximal effect; % of control where 0% means no effect
# Starred values were filed as active, the others as inactive; ? = inconclusive; . = no result shown. The list is not random: actives were taken first. Their share in the collection is about 2.8%. Unless noted, calls come from the whole dose curve; as a rule, active = well fitted curve in the direction sought with a large enough effect; inconclusive = small, poorly fitted or top-dose-only effect, or another doubt; inactive = no such curve, though single readings can be large; an effect the other way counts as inactive or inconclusive.
SMILES,GLS inh,KCNH2 3.1 inh,KCNH2 WT inh,GLP1R cytotox,GLP-1R inv ag,GLP1R ag
Cc1ccc(CC(=O)Nc2c(C(=O)N3CCN(c4ccccc4)CC3)oc3ccccc23)cc1,5.5%,.,.,-10.0%,?,.
COC(=O)/C=C/C(=O)Nc1cccc(C(F)(F)F)c1,-4.6%,5.7,9.8,?,7.94µM*,8.3%
C#CCCOC(=O)N1C2=NC(C(=O)OC)=C(C(=O)OC)[C@@H]3N(C)c4ccccc4[C@]23C[C@H]1C(=O)OC,16.9%,13.9,7.0,8.7%,-3.4%,7.9%
O=C1c2ccccc2NC(c2ccc([N+](=O)[O-])cc2)N1O (centres undefined),0.0%,-12.9,-1.9,2.9%,10µM*,10.8%
CCOc1ccc(CCNC(=O)C2CCCN(c3nnc(C)c4c(C)n(-c5ccccc5)nc34)C2)cc1 (centres undefined),1.6%,.,.,-21.2%,11.6%,.
CSc1ccc(NC(=O)C2(C)CCN2C(=O)c2ccccc2CCc2ccccc2)cc1 (centres undefined),-5.8%,.,.,2.6%,10µM*,-3.0%
O=C(NCc1ccccc1Br)c1ccc2c(c1)nc1n2CCOC1,7.2%,.,.,-2.3%,8.3%,.
Cc1ccc(C)c(C(=O)COC(=O)c2cc(S(=O)(=O)N3CCOCC3)ccc2F)c1,11.9%,2.2,-77.3*,-7.4%,-2.2%,-2.2%
Cc1ccc(CS(=O)(=O)CCC(=O)NCc2ccccc2Cl)cc1,5.5%,-72.6*,-1.0,3.9%,-23.6%,3.4%
O=S1(=O)CC(N2CC=CC2)CN1C1CCCCC1 (centres undefined),11.2µM*,.,.,-7.7%,10.5%,9.1%
OC(CNC1CCCCCC1)COc1cccc2ccccc12 (centres undefined),-3.0%,-14.4,15.8,?,11.2µM*,4.8%
CC1=C(C#N)C(=O)NC(=O)/C1=C\c1ccc(-c2cc(C)c(C)cc2[N+](=O)[O-])o1,11.2µM*,5.7,-3.6,-7.4%,12.4%,11.9%
NS(=O)(=O)c1cccc(NC(=O)COC(=O)Cc2ccc(S(=O)(=O)N3CCOCC3)s2)c1,10.2%,1.0,1.8,-3.7%,-9.4%,14.7%
Cc1ccc(CNC(=O)c2c(O)nc3ccccn3c2=O)cc1,2.6%,.,.,-8.3%,-10.1%,-0.8%
CN(C(=O)COC(=O)c1ccccc1Nc1ccccc1)c1c(N)n(Cc2ccccc2)c(=O)[nH]c1=O,-1.9%,4.2,0.5,2.4%,?,5.0%
O=c1c2ccccc2sn1-c1ccccc1,4.47µM*,-12.2,-1.5,?,10µM*,-8.1%
O=C(OCC(=O)N1CCOCC1)c1ccc(Br)cc1,5.3%,9.9,-130.2*,1.4%,21.8%,10.2%
Cc1ccc(C(=O)OCc2cc(=O)n3nc(CC(C)C)sc3n2)cc1,-4.4%,.,.,-1.3%,4.9%,.
O=C(CSc1nccn1Cc1ccc(F)cc1)Nc1ccc2c(c1)OCO2,-12.0%,.,.,-0.4%,3.9%,.
CC(C)NC(=O)Nc1ccc2c(c1)C(=O)N([C@H](C)CO)C[C@H](C)[C@@H](CN(C)Cc1ccc(C(F)(F)F)cc1)OCCCC[C@H](C)O2,0.8%,-12.1,11.1,-26.8%,10µM*,2.5%
Cc1c(C=O)c2ccccc2n1CCOc1ccccc1F,-7.2%,11.8,-3.1,4.6%,?,13.0%
COc1ccc(CN(C)C(C)C(=O)Nc2ccc([N+](=O)[O-])cc2Cl)cc1OC (centres undefined),-4.3%,-85.3*,0.4,-3.1%,31.2%,1.0%

# Source: PubChem BioAssay
